Measurements taken from publication PMC4552634, “A New Set of Chemical Starting Points with Plasmodium falciparum Transmission-Blocking Potential for Antimalarial Drug Discovery” (PLoS ONE, 2015).
Out of some 13,000 compounds screened, about 3,200 (25%) showed an effect of 50% or more. The list shows a part of the results.

These molecules were tested on P. falciparum stage V gametocytes. Details: 48 h, 5 µM; inhibitor.
Parameters: BacTiter-Glo ATP luminescence viability of purified stage V gametocytes in 384-well plates, per cent inhibition versus DMSO

Row | Compound | % Inhibition [%]
1 | Cc1cc(N2CCN(CC3CCCCC3)CC2)nc(Nc2ccc(Br)cc2)n1 [TCMDC-137021] | -43.3
2 | Fc1ccc2nc(-c3cccc(-c4cccc(CN5CCN(c6ccncc6)CC5)c4)c3)[nH]c2c1 [TCMDC-132922] | 104.6
3 | CC(CN)OCn1cnc2c(N)ncnc21 (stereo not drawn) [TCMDC-137691] | 4.807
4 | CCCC(CNCc1cccc(C)c1)CNc1cc(=O)c2ccccc2[nH]1 (centres unmarked) [TCMDC-139435] | 10.27
5 | COc1ccc(NC(=O)Nc2ccc(-c3ccccc3)cc2)cc1Cn1cnc(N2CCCNCC2)cc1=O [TCMDC-134316] | 22.91
6 | Cc1ccc(CCC(C)NCC(O)c2cccc(C(F)(F)F)c2)cc1 (centres unmarked) [TCMDC-131446] | 13.09
7 | Cn1nccc1C(=O)NCCNCc1ccc(-c2cccc(-c3nc4ccccc4[nH]3)c2)cc1.O=C(O)C(F)(F)F [TCMDC-132562] | -0.1444
8 | CC[C@H]1CN2CC[C@H]1C[C@H]2[C@@H](O)c1cc(OCCCN(C)C)nc2ccc(OC)cc12 [TCMDC-131424] | 22.54
9 | CCNc1cc(C(=O)N[C@@H](Cc2ccccc2)[C@H](O)CNC2CCC(F)(F)CC2)c(F)c(N2CCCCS2(=O)=O)c1 [TCMDC-135448] | 35.59
10 | COCCNC(=O)C(CNC(=O)c1ccc2c(c1)OCO2)NC(=O)c1ccc(-c2ccccc2)cc1 (centres unmarked) [TCMDC-140308] | -7.15
11 | COc1ccc(-c2ccc(NC(=O)c3ccc(F)cc3)cc2)cc1CNC(C)C [TCMDC-132515] | 64.88
12 | N=C(N)NN=CC(=O)Nc1ccc(C(F)(F)F)cc1 [TCMDC-137560] | 10.99
13 | CCOc1ccc(-c2nonc2NC(=O)c2ccccc2OC)cc1OCC [TCMDC-125198] | 87.63
14 | CC1CCCCC1N(C)C1CCN(CCCNC(=O)C=Cc2ccc(Cl)cc2Cl)CC1 (stereo not drawn) [TCMDC-124444] | 93.47
15 | COC(=O)c1cccc(CNCc2cccc(-c3ccc(-c4nc5ccccc5[nH]4)cc3)c2)c1.O=C(O)C(F)(F)F [TCMDC-132959] | -6.074
16 | CC(C)C(NC(=O)c1c(F)cccc1F)C(=O)Nc1ccc(Cc2nc3ccccc3s2)cc1 (centres unmarked) [TCMDC-125462] | -3.098
17 | O=C(Nc1ccc2ccccc2n1)c1ccccc1-c1ccccc1 [TCMDC-125339] | -5.994
